hgDAF12 agonist: activates the H. glycines DAF-12 receptor ligand-binding domain; activation, % at 6.8 µM; actives 1.8% (n = 370,000); HEK293 GAL4-hgDAF12 UAS-luciferase reporter, agonist luminescence; normalized to butyrate control;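 active = activation above a cutoff set at the mean of all screened compounds plus 3 SD, cut at about 10% in these data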;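 note: 0% = DMSO wells and 100% = sodium butyrate wells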
hcDAF12 agonist: H. contortus DAF-12 activation, primary screen | HEK293 hcDAF-12 lit1-tk-luc reporter, luminescence; 0% DMSO, 100% Δ7-dafachronic acid | activation, % at 6.8 µM | actives 1.4% (n = 370,000) | AID 652067;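 active = activation above the mean of all tested compounds plus 3 SD, cut at about 5.5% in these data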;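 note: 100% = response to 3 µM Δ7-dafachronic acid high control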
DAX1 inh-1: inhibitors of DAX1 repression of SF-1 activated StAR promoter. HEK293T StAR-luciferase reporter, SF-1/DAX-1 repression relief. inhibition, % at 6.8 µM. actives 1.1% (n = 370,000). AID 652010;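 active = inhibition above the mean over all tested compounds plus 3 SD, cut at about 3.6% in these data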;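 note: 0% = DAX-1 cells with DMSO and 100% = cells lacking DAX-1 with DMSO; higher inhibition means more luminescence from relief of DAX-1 repression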
PolyA inh: blocks polyadenylation in yeast reporter cells. S. cerevisiae SKY197-pL101 polyadenylation reporter, beta-gal luminescence; efflux-impaired pdr1/pdr3 knockout yeast; score 100 = 6 SD above DMSO. activity score, % at 12 µM. actives 0.02% (n = 300,000). AID 1875;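 active = lowest replicate activity score at least 50, where 100 means six control SD above control mean; inconclusive = lowest score under 50 but half or more replicates reach 50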;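 note: yeast exposed to compound for 9 h at 30 °C; higher score means more reporter readthrough which indicates perturbed polyadenylation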
DAX1 inh-2: NR0B1 (DAX1) inhibition; P51843; HEK293 Gal4-DAX1 luciferase reporter, luminescence; inhibition, % at 6.75 µM; actives 0.99% (n = 340,000); AID 504766;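 active = inhibition above the mean over all tested compounds plus 3 SD, cut at about 4.2% in these data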;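 note: 0% = DAX1-transfected cells with DMSO and 100% = empty-vector control cells with DMSO; inhibition shows as a rise in luminescence from relieved DAX1 repression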
Target sequence (P51843 207-470 limits assumed): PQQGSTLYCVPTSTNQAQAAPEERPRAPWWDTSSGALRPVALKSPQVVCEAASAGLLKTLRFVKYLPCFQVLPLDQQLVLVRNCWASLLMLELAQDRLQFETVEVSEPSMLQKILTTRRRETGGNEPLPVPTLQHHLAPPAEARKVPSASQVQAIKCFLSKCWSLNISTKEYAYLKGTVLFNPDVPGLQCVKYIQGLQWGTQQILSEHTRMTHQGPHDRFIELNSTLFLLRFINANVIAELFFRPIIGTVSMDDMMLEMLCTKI
ssDAF-12 act: S. stercoralis DAF-12 activation, primary screen; actives 1% (n = 370,000); AID 652126; HEK293 ssDAF-12/GRIP1 lit1-tk-luc reporter, luminescence; % of 3 µM dafachronic acid response; activation, % at 6.8 µM;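 active = activation above the mean over all tested compounds plus 3 SD, cut at about 0.9% in these data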;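 note: 0% = DMSO-only wells and 100% = 3 µM delta7-dafachronic acid wells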
Numbers without * were called inactive; ? = inconclusive; . = not tested or not shown. A selection: hits, their analogues and other compounds. The true share with any hit is near 4.1%.

SMILES	hgDAF12 agonist	hcDAF12 agonist	DAX1 inh-1	PolyA inh	DAX1 inh-2	ssDAF-12 act
CSCC[C@H](NC(=O)OC(C)(C)C)C(=O)N1CCC(C(=O)N[C@@H](C)C(=O)NC(C)c2ccccc2)CC1 (stereo not given in full)	2	-2	0	11	8.3*	-2
O=C(COc1ccc(S(=O)(=O)NCc2ccccc2)cc1Cl)NCc1ccccn1	-2	-2	0	-18	-2	-2
COc1ccccc1/C=C/C(=O)OCC(=O)Nc1ccc2c(c1)OCCO2	0	0	0	.	0	-1
CCNC(=O)Nc1ccc2c(c1)C(=O)N(C)[C@H]1CC[C@@H](CC(=O)OC)O[C@H]1CO2	-1	1	0	.	.	-1
Brc1ccc(-c2csc(N3CCC(c4nn[nH]n4)CC3)n2)cc1	1	0	.	.	.	-1
Cc1cc(OCC(=O)N(C)Cc2ccccc2)ccc1Cl	9	4	1	0	2	1.6*
CC(C)(C)NC(=O)[C@@H](c1cccnc1)N(C(=O)c1ccco1)c1ccc(C(C)(C)C)cc1	3	-2	.	.	.	-1
CC(Cc1ccccc1)=NNc1ccc([N+](=O)[O-])cc1[N+](=O)[O-]	3	0	0	.	-1	2.4*
CN(C)c1ccc(C(=O)Nc2ccc(CN3CCS(=O)(=O)CC3)cc2)cc1	4	0	1	-4	1	-2
O=C1/C(=C\c2ccccc2)CCc2c1[nH]c1ccccc21	13*	6	-1	1	-1	0
CCN(CC)Cc1c(NC(=O)c2ccccc2)sc(C)c1C	11*	5	1	0	4	0
COc1ccc(NC(=O)Nc2ccc3c(c2)OCO3)c(C)c1	9	1	4.4*	-6	1	-1
NC(=O)Nc1cccc2ccccc12	-1	3	1	-13	1	1.7*
C=CCOc1ccc(C2C(C#N)=C(N)N(N(C)C)C3=C2C(=O)CCC3)cc1 (stereo not given)	-2	-2	0	-6	2	-2
O=C(C(=O)N1CCC(CNC(=O)c2cccs2)CC1)c1cc2ccccc2o1	-2	-2	2	.	.	-1
Cc1ccc(C2C(=O)N(C3CCCC3)CC(=O)N2C2CCCCC2)cc1 (stereo not given)	-2	-1	-1	-1	0	-1
CCc1ccc(Cn2c(=O)n(Cc3ccc(C(=O)NCCCOC)cc3)c(=O)c3ccccc32)cc1	0	1	0	.	.	-1
CN(C)c1ccc(-c2nn3c(-c4ccco4)nnc3s2)cc1	3	-2	1	.	.	-2
CC1=NN(c2ccccc2)C(=O)C1C(=O)c1ccccc1 (stereo not given)	-2	-1	1	-4	1	-1
Cc1noc(NS(=O)(=O)c2ccc(N/C=C/C(=O)c3ccc(F)cc3)cc2)c1C	0	1	1	10	1	-1
O=P(c1ccccc1)(c1ccccc1)c1cnc2ccccn12	-1	-2	.	.	.	-1
O=C(N/N=C/c1c[nH]c2ccccc12)c1cccc(Cl)c1	6	5	0	6	2	1.4*
Cc1cccn2cc(CSc3ccccc3N)nc12	12*	3	4.0*	-6	1	0
CCc1ccc(-c2csc(-c3c[nH]c4ccccc34)n2)cc1	8	6.2*	1	-17	1	0
Cc1ccccc1-n1c(Cn2c(=O)sc3ccccc32)nnc1SCC(N)=O	1	-2	-1	-6	4.6*	-1
SMILES	hgDAF12 agonist	hcDAF12 agonist	DAX1 inh-1	PolyA inh	DAX1 inh-2	ssDAF-12 act
COc1ccccc1-c1nc(NC(C)=O)n[nH]1	1	4	0	-6	.	1.8*
COc1cccc(NC(=O)c2ccc3nc(C)sc3c2)c1	8	5.8*	1	1	5.5*	0
CC(=O)c1c(C(C)=O)c(C)n(NC(=O)c2ccncc2)c1C	-1	0	-1	3	5.7*	-1
COc1ccc(S(=O)(=O)NC(C)C(=O)NCc2ccncc2)cc1OC (stereo not given)	1	0	0	-2	5.8*	-1
CCn1c(C(=O)OC)cc2c1ccn2-c1ccc(F)cc1	13*	2	1	-37	2	0
Cc1nn(-c2ccccc2)c(N2CCCC2)c1/C=N/NC(=S)Nc1ccccc1F	4	0	0	21	0	-2
Cc1ccc(C)n1-c1ccccc1N	.	.	.	-4	.	.
COc1cccc(C2CC=C(C(=O)O)CN2S(=O)(=O)c2ccc(C)cc2)c1 (stereo not given)	-1	0	0	.	.	0
COP(=O)(O)CCOCCC(CC(C)C)NC(=O)OCc1ccccc1 (stereo not given)	1	-1	-1	.	.	0
Cn1c(=O)c2c(nc(CN3CCOCC3)n2CCN2CCOCC2)n(C)c1=O	.	.	.	0	2	.
COc1ccc(OCc2cc(C(=O)N(C)C3CCOCC3)no2)c2ccccc12	4	5	0	4	2	1.0*
CCN(CC(=O)Nc1cc(Cl)cc(Cl)c1)CC(=O)NC1CCS(=O)(=O)C1 (stereo not given)	2	-1	-1	.	0	-1
CCOn1c(=O)c(-c2cc3ccccc3o2)[n+]([O-])c2ccccc21	.	.	.	-8	1	.
O=P(O)(O)c1ccccc1OCCOCCOCCOCCOc1ccccc1P(=O)(O)O	7	4	3	3	4.4*	0
Cc1nc(N2CCN(c3ccccn3)CC2)c2c(C)c(C(=O)Nc3ccccc3F)sc2n1	-1	0	1	-9	5.3*	0
C=CCCC(=O)N1CCC(C(=O)NCC2COc3ccccc3O2)CC1 (stereo not given)	6	-3	1	.	.	0
Cc1cnc(-c2nc3ccccc3n2C(C(=O)NC(C)(C)C)c2ccncc2)cn1 (stereo not given)	11*	-1	1	.	.	0
O=C(NCc1nc2ccccc2[nH]1)c1ccco1	2	0	0	2	0	-1
CCCCOC(=O)c1ccc(NC(=O)c2ccoc2C)cc1	12*	1	1	-9	1	-2
COC(=O)[C@]12C[C@H](CC(=O)NCc3cccc4ccccc34)C(=O)N(Cc3ccco3)C1=C[C@H](COCc1ccccc1)O[C@@H]2C	1	-1	-1	.	.	0
O=C(CCc1nc2ccccc2c(=O)[nH]1)NCc1ccco1	-4	1	1	5	5.4*	-1
Cc1ccc(N2C(=O)[C@@H]3[C@H](C2=O)[C@H]2C=CC=NN2[C@@H]3C(=O)Nc2ccccc2)cc1	2	3	0	-3	-2	1.2*
c1ccc(C[n+]2c(-c3ccccc3)csc2Nc2ccccc2)cc1	8	3	2	-8	3	0
Cc1ccc(CN2CC(N3CCC[C@@H]3C)CS2(=O)=O)cc1 (stereo not given in full)	1	-1	-1	.	.	-1
